Screening results: PubChem, several laboratories
This is a sample that favours compounds with a hit; in the whole collection about 3.7% have one here.
Kir21 block = inhibitors of mouse Kir2.1 inward-rectifier potassium channel; 310,000 tested, 0.85% active; HEK293-Kir2.1, FluxOR thallium flux fluorescence; hits give low values; B-score at 10 µM; AID 1672; P35561;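 active = fluorescence ratio B-score at or below minus 3 SD of library scores, with starting-brightness B-score within 2 SD, cut at about -4.2 in these data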;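 also: channel flux triggered by added potassium and thallium sulfate stimulus; B-score of peak minus minimum fluorescence over baseline after thallium stimulus; more negative B-score means stronger Kir2.1 block with less thallium influx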
Target sequence (P35561 whole entry, looked up): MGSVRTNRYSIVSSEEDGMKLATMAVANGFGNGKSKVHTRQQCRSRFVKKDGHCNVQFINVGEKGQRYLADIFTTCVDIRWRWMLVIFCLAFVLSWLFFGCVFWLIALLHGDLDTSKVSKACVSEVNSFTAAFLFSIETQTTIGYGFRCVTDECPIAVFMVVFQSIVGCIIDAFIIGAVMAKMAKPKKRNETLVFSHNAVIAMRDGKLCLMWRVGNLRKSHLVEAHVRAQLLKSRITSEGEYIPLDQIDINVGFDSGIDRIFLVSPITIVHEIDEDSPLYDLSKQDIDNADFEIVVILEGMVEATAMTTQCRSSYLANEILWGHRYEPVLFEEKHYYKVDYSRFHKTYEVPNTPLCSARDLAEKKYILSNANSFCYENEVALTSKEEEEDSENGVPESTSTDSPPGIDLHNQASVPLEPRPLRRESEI
ANO1 activ = activates or potentiates the mouse TMEM16A chloride channel; HEK293 TMEM16A/YFP-H148Q/I152L, iodide quench fluorescence; hits give low values; Q8BHY3; B-score at 10 µM; 340,000 tested, 0.3% active;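 active = fluorescence-ratio B-score plate-corrected deviation score at least 3 library SD below zero, with starting fluorescence score within 5 deviations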;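 also: channel opened by trigger with iodide after compound preincubation; score built on the fluorescence ratio of max minus min over baseline; more negative score means more quench and so TMEM16A activation or potentiation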
TMEM16A inh = blocks the mouse calcium-activated chloride channel TMEM16A; Q8BHY3; HEK293 TMEM16A/YFP iodide influx fluorescence, ionomycin; normalized B-score (activity score, 25-100; higher = stronger inhibition) at 10 µM; 310,000 tested, 1.2% active; AID 588511;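 active = ratio plate-corrected score three or more library SD toward inhibition, starting fluorescence score within five deviations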;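 also: score derived from kinetic fluorescence span divided by baseline fluorescence per well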
CHT block = inhibitors of human choline transporter CHT | CHT-expressing cells, membrane potential dye, choline response; hits give low values | B-score at 10 µM | 310,000 tested, 0.86% active;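 active = B-score over 3 SD under the library average, and starting fluorescence ratio not unusually high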;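 also: choline stimulus applied at its EC90 after an EC20 pre-addition; B-score computed on integrated fluorescence ratio after choline addition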
CHT PAM = human CHT allosteric activation. CHT-expressing cells, membrane potential dye, choline EC20; hits give high values; LV-AA mutant CHT in HEK293 cells. 310,000 tested, 0.49% active. B-score at 10 µM. AID 488977;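 active = initial fluorescence not abnormally high and integrated response B-score, plate-corrected, over 3 SD above library mean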
GPR7 antag = antagonists of human GPR7 (neuropeptides B/W receptor 1); GPR7-expressing cells, fluorescence antagonist assay; inhibition, % at 4.4 µM; 290,000 tested, 1.1% active; in the data active = inhibition above about 16%, passing the limit was not always enough;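 also: cells stimulated with the agonist NPW; 0% = agonist with vehicle and 100% = vehicle without agonist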
CHT activ conf = confirmation of human choline transporter (CHT) activators. CHT-expressing cells, membrane potential dye fluorescence (FDSS); % of choline EC20–EC90 response window; HEK293 expressing CHT LV-AA mutant; choline added at its EC20. AID 504833. 2,500 tested, 91% active. activation, % at 10 µM. shares compounds with CHT PAM;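 active = primary screen active, with duplicate mean activation above negative control mean plus 3 SD, cut at about 11% in these data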
HEK293 MP dye = activity in parental HEK293 cells lacking CHT; 2,500 tested, 62% active; ratio readout change at 10 µM, hits read low; membrane potential dye fluorescence (FDSS); measured after EC20 choline addition; shares compounds with CHT PAM;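 active = duplicate-averaged ratio beyond 3 SD from buffer wells, up or down, though filed actives are nearly all decreases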
An asterisk follows results filed as active; i = inactive; · = no result given.

SMILES	Kir21 block	ANO1 activ	TMEM16A inh	CHT block	CHT PAM	GPR7 antag	CHT activ conf	HEK293 MP dye
Cc1noc(C)c1NC(=O)N(C)C[C@H]1Oc2ccc(NC(=O)Nc3ccc4c(c3)OCO4)cc2C(=O)N([C@H](C)CO)C[C@@H]1C	·	i	·	·	·	·	·	·
C=CCN1CCN(C(c2cc(OC)ccc2OC)c2nnnn2CC2CCCO2)CC1 (stereo unspecified)	-0.15	i	i	i	6.3*	8	16*	i
COc1cc2c(cc1OC)C(c1cccc([N+](=O)[O-])c1)N(C(=O)c1ccc(F)cc1)CC2 (stereo unspecified)	0.41	i	i	i	7.1*	5	46*	i
CCOc1ccc(-n2c(SCC(N)=O)nc3sc4c(c3c2=O)CCN(C)C4)cc1	0.58	i	i	i	i	4	38*	-33*
CCN(CC)CCNc1nc2c(c(=O)[nH]c(=O)n2C)n1CC(O)COc1ccc(Cl)cc1Cl (stereo unspecified)	0.33	i	i	i	9.5*	4	53*	-53*
Cc1cccc(NC(=O)C2(c3ccccc3)CC2(Cl)Cl)c1 (stereo unspecified)	-0.89	i	i	i	i	-5	·	·
CC1CCCCC12NC(=O)N(CC(=O)NNC(=O)c1ccc(Br)cc1)C2=O (stereo unspecified)	·	i	·	·	·	·	·	·
Cn1c(=O)c2c(ncn2CCCC(=N)N2CCOCC2)n(C)c1=O	1.1	i	i	i	11*	-3	78*	-72*
CC(C)(C)NCC(O)(c1ccc(Cl)cc1)c1ccc(Cl)cc1	-3	i	i	i	i	5	·	·
Cc1ccc2cc(C#N)c(N3CCCN(S(=O)(=O)c4ccccc4)CC3)nc2c1	1.3	i	i	i	i	11	·	·
CCCN(CC(=O)Nc1ccccc1C)C(=O)c1ccc(C2SCCS2)cc1	-1.4	i	i	i	i	·	·	·
CC(C)(C)N(Cc1ccccc1)C(=O)CN1C(=O)NC2(CCCCCC2)C1=O	·	i	·	·	·	·	·	·
C=C1CCN(Cc2ccccc2)S(=O)(=O)c2ccccc21	0.64	i	i	i	9*	·	26*	i
FC(F)(F)COc1nc(OCC(F)(F)F)nc(N2CCN(c3ccccc3)CC2)n1	0.07	·	i	i	7.1*	-8	31*	i
Nc1c(/C=C2/C=CC(=O)C(O)=C2)c(=O)nc2sc(CC(=O)N3CCCC3)nn12	-0.07	i	i	i	i	-9	·	·
Cc1cc(C)c(C#N)c(SCc2cc3c(cc2Cl)OCO3)n1	-0.35	i	i	i	i	-5	·	·
COc1ccc(C)cc1Nc1n[n+](-c2ccccc2)c(-c2ccc(OC)c(OC)c2OC)s1	-4.9*	i	i	i	9.9*	22	15*	i
COC(=O)c1ccccc1NC(=O)c1cc[n+](C)cc1	-0.03	i	i	i	i	·	60*	-55*
COc1ccc(-n2c(-c3ccc(Br)cc3)c[n+]3c2CCCCC3)cc1	-0.85	i	i	i	11*	2	62*	i
COC(=O)c1ccc(OC)c(CSc2nnc(COc3cccc(C)c3)o2)c1	0.64	i	i	i	i	12	19*	i
CC(C)CCn1c(Oc2ccc(Cl)cc2)nc2c1c(=O)n(C)c(=O)n2C	1.2	i	i	i	i	-1	25*	i
Cc1ccc(C2(c3ccc(C)cc3)NC(=O)N(CC(N)=O)C2=O)cc1	0.01	i	i	i	i	-9	·	·
CC1CCC(NC(=O)CCCn2sc3ccccc3c2=O)CC1 (stereo unspecified)	0.85	i	i	i	8.7*	16	27*	i
Cc1cc2ccccc2n1CCNC(=O)C1CCCCC1	0.34	i	i	i	i	7	·	·
COc1cnc(-c2ccccn2)nc1N(C)C	1.8	i	i	i	i	-1	33*	-36*
SMILES	Kir21 block	ANO1 activ	TMEM16A inh	CHT block	CHT PAM	GPR7 antag	CHT activ conf	HEK293 MP dye
CCOc1ccc(Oc2c(/C=N/NC(N)=O)c(C)nn2-c2ccccc2)cc1	-0.94	i	i	i	i	-9	·	·
Cc1ccn2cc(-c3cccc([N+](=O)[O-])c3)nc2c1	1.8	i	i	i	i	-7	39*	-46*
Cc1cc(=O)oc2c(C)c(OCC(=O)NC3CC(C)(C)NC(C)(C)C3)ccc12	-0.03	i	i	i	8.2*	-11	47*	-54*
O=C(CN1CCN(c2ncc(C(F)(F)F)cc2Cl)CC1)N1CCN(c2ncc(C(F)(F)F)cc2Cl)CC1	1.4	i	i	i	i	8	·	·
CCOC(=O)c1cnc2ccc(C(=O)OC)cc2c1Nc1ccc(C(=O)O)cc1	0.62	i	i	i	8.9*	-9	63*	-63*
COc1ccc(C(=O)N2N=C(c3cccc(NS(C)(=O)=O)c3)CC2c2cccs2)cc1 (stereo unspecified)	0.32	i	i	i	i	5	·	·
CCSc1nnc(NC(=O)c2ccc(Br)s2)s1	-0.34	i	i	i	i	-11	·	·
Cc1cc(OC(C)C(=O)NCCCn2ccnc2)c2c(C)cc(=O)oc2c1 (stereo unspecified)	-0.77	i	i	i	i	-2	45*	-39*
CCc1cc(=O)oc2c3c(cc(OCC(=O)NCCN4CCOCC4)c12)OC(C)(C)CC3	0.01	i	i	i	i	-9	·	·
Cc1ccc(C(=O)c2c3ccc([N+](=O)[O-])cc3[n+]([O-])n2CCCN)cc1	0.15	i	i	i	6.5*	·	34*	-40*
O=C(Nc1nnc(S(=O)(=O)N2CCCC2)s1)c1cccc([N+](=O)[O-])c1	0.57	i	i	i	i	-10	·	·
CC(NC(=S)NCc1ccccc1)C12CC3CC(CC(C3)C1)C2 (stereo unspecified)	0.84	i	i	i	i	-5	·	·
Cc1cc(=O)n2c3ccccc3n(CC(O)CN3CCCC3)c2c1C#N (stereo unspecified)	0.41	i	i	i	6.9*	-4	52*	-46*
O=C(O)C1NCCc2ccccc21 (stereo unspecified)	0.84	i	i	i	i	16	8	i
COc1ccc(C(=O)NC(=S)Nc2ccc(CN3CCOCC3)cc2)cc1OC	-0.87	i	i	i	i	-16	·	·
Cc1sc2nc(CN3CCCC3)nc(N3CCN(S(=O)(=O)c4cccc(F)c4)CC3)c2c1C	·	i	·	·	·	·	·	·
COc1ccc(CN(CCC(c2ccccc2)c2ccco2)C(=O)c2ccco2)cc1 (stereo unspecified)	-0.19	i	i	i	i	6	·	·
